# Source: PubChem BioAssay (several laboratories)
# The list is not random: actives were taken first. Their share in the collection is about 3.2%.
# ANO1 block: inhibitors of mouse TMEM16A calcium-activated chloride channel. HEK293 TMEM16A/YFP iodide influx fluorescence, ionomycin. normalized B-score (activity score, 25-100; higher = stronger inhibition) at 10 µM. hit rate 1.2% among 310,000. AID 588511;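 active means ratio plate-corrected score three or more library SD toward inhibition, starting fluorescence score within five deviations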;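 further: score derived from kinetic fluorescence span divided by baseline fluorescence per well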
# CHT PAM: human CHT allosteric activation; hit rate 0.49% among 310,000; AID 488977; CHT-expressing cells, membrane potential dye, choline EC20; hits give high values; LV-AA mutant CHT in HEK293 cells; B-score at 10 µM;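 active means initial fluorescence not abnormally high and integrated response B-score, plate-corrected, over 3 SD above library mean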
# CHT inh: human CHT choline transport inhibition. Q9GZV3. CHT-expressing cells, membrane potential dye, choline response; hits give low values. B-score at 10 µM. hit rate 0.86% among 310,000. AID 488975;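 active means B-score over 3 SD under the library average, and starting fluorescence ratio not unusually high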;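 further: choline stimulus applied at its EC90 after an EC20 pre-addition; B-score computed on integrated fluorescence ratio after choline addition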
# TMEM16A act: activators or potentiators of mouse TMEM16A chloride channel; B-score at 10 µM; hit rate 0.3% among 340,000; Q8BHY3; HEK293 TMEM16A/YFP-H148Q/I152L, iodide quench fluorescence; hits give low values;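 active means fluorescence-ratio B-score plate-corrected deviation score at least 3 library SD below zero, with starting fluorescence score within 5 deviations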;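 further: channel opened by trigger with iodide after compound preincubation; score built on the fluorescence ratio of max minus min over baseline; more negative score means more quench and so TMEM16A activation or potentiation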
# PHOSPHO1 inh: blocks human PHOSPHO1 phosphatase activity | Q8TCT1 | recombinant PHOSPHO1, absorbance phosphatase assay | inhibition, % at 13.3 µM | hit rate 1.1% among 290,000; in the data active means inhibition above about 60%
# Target sequence (Q8TCT1 whole entry, looked up): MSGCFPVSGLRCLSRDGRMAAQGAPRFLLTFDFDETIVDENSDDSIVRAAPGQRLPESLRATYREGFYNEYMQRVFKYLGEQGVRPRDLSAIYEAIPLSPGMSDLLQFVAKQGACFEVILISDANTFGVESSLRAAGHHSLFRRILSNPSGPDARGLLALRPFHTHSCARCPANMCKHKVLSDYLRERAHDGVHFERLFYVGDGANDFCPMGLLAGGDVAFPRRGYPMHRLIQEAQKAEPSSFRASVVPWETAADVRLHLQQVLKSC
# HDAC3 inhib: inhibitors of human histone deacetylase 3; O15379; recombinant HDAC3, fluorogenic peptide/trypsin coupled, fluorescence; inhibition, % at 8.3 µM; hit rate 0.15% among 320,000; AID 2718; in the data active means inhibition above about 26%, passing the limit was not always enough; inconclusive means no clear call, values can overlap the other calls
# CHT act confirm: confirmation of human choline transporter (CHT) activators | AID 504833 | hit rate 91% among 2,500 | shares compounds with CHT PAM | CHT-expressing cells, membrane potential dye fluorescence (FDSS); % of choline EC20–EC90 response window; HEK293 expressing CHT LV-AA mutant; choline added at its EC20 | activation, % at 10 µM;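 active means primary screen active, with duplicate mean activation above negative control mean plus 3 SD, cut at about 11% in these data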
# HEK293 MP dye: activity in parental HEK293 cells lacking CHT; shares compounds with CHT PAM; membrane potential dye fluorescence (FDSS); measured after EC20 choline addition; ratio readout change at 10 µM, hits read low; hit rate 62% among 2,500; AID 623908;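 active means duplicate-averaged ratio beyond 3 SD from buffer wells, up or down, though filed actives are nearly all decreases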
# Starred values were filed as active, the others as inactive; i = inactive; ? = inconclusive; nt = no result given.
SMILES,ANO1 block,CHT PAM,CHT inh,TMEM16A act,PHOSPHO1 inh,HDAC3 inhib,CHT act confirm,HEK293 MP dye
COC(=O)CN1C(c2cccc(Cl)c2)=Nc2ccc(Cl)cc2C1c1ccccc1 (centres undefined),i,i,i,i,-7,5,30*,i
Cc1ccc(NC(=O)CN2CCN(CCN=CC3=C(O)CC(C)(C)CC3=O)CC2)cc1,i,i,i,i,1,4,nt,nt
COc1ccc(N2CCN(C(CNC(=O)COc3ccccc3)c3ccco3)CC2)cc1 (centres undefined),i,7.1*,i,i,nt,1,11*,i
CCN(Cc1ccccc1)C(=O)COc1cc(=O)n(CC)c2ccccc12,i,i,i,i,0,0,nt,nt
CCCCSc1nnc(-c2cc(Br)ccc2N)c(=O)[nH]1,i,i,i,i,7,5,nt,nt
CC1CCCc2sc3ncn(N)c(=N)c3c21 (centres undefined),i,7.1*,i,i,8,-4,52*,-50*
CN1CCN(CC(=O)Nc2cc(N(C)C)nc3ccccc23)CC1,i,i,i,i,29,-21,38*,-40*
CCOC(=O)N1CCN(C(=O)c2ccc3c(c2)N(CC)CCS3)CC1,i,i,i,i,15,-2,nt,nt
CN(C(=O)COC(=O)c1ccccc1OCc1ccc(F)cc1)C1CCS(=O)(=O)C1 (centres undefined),nt,nt,nt,i,nt,3,nt,nt
CCCCN(CC)CCNC(=O)CN(C)S(=O)(=O)c1ccc2c(c1)c(=O)n(C)c(=O)n2C,i,i,i,i,40,-3,32*,-34*
CCN(CC)S(=O)(=O)c1ccc2nc(NC(=O)c3cccs3)sc2c1,i,i,i,i,24,-6,nt,nt
CSc1ccc(-c2sc(Nc3ccccc3)n[n+]2-c2ccccc2)cc1,i,8.2*,i,i,-13,-2,15*,i
CCCNC(=S)N1CCC(C(=O)c2ccc(OC)cc2)CC1,i,6.7*,i,i,8,4,-20,i
CC1CCc2sc(C(=O)OCC(=O)NC(C)C)cc2C1 (centres undefined),i,i,i,i,2,2,nt,nt
O=C(O)/C=C/C(=O)Nc1ccc2c(c1)C(=O)c1ccccc1C2=O,i,i,i,i,42,3,28*,-27*
CCOC(=O)c1cnc2ccc(C(=O)OC)cc2c1Nc1cccc(C(=O)O)c1,i,11*,i,i,32,-1,75*,-74*
COCCNC(=O)/C(C#N)=C/c1c(N2CCN(C)CC2)nc2c(C)cccn2c1=O,i,9.7*,i,i,16,-180,67*,-56*
CCN(CC)CC(=O)Nc1ccc(/C(C)=N/NC2=NCCN2)cc1,i,i,i,i,-20,4,nt,nt
Nc1ccc2cn[nH]c2c1,i,i,i,i,13,3,nt,nt
N#Cc1c(NC(=S)NC(=O)c2ccccc2)sc2c1CCC2,i,i,i,i,-20,2,nt,nt
CCN(CC)S(=O)(=O)c1ccc(/C=C/C(=O)OCC(=O)NC(=O)C2COc3ccccc3O2)cc1 (centres undefined),nt,nt,nt,i,nt,3,nt,nt
COc1cccc(-n2c(CCn3nc(C)c([N+](=O)[O-])c3C)n[nH]c2=S)c1,i,i,i,i,-29,7,nt,nt
CCC1CCCCN1CCNS(=O)(=O)c1ccc2c(c1)oc(=O)n2C (centres undefined),i,i,i,i,-14,6,35*,-25*
CC1CC(C)CN(CC(=O)c2cccs2)C1 (centres undefined),i,i,i,i,20,-2,nt,nt
c1ccc(N2CCN(c3ccc4nncn4n3)CC2)nc1,i,9.7*,i,i,-10,3,66*,-58*
SMILES,ANO1 block,CHT PAM,CHT inh,TMEM16A act,PHOSPHO1 inh,HDAC3 inhib,CHT act confirm,HEK293 MP dye
Cc1ccn2cc(CCNS(=O)(=O)c3ccc4c(c3)OCCO4)nc2c1,i,i,i,i,2,7,25*,i
Cc1cc[n+](Cc2ccc([N+](=O)[O-])cc2)cc1,i,i,i,i,8,3,nt,nt
Cc1cc(C)c2c(c1)/C(=N\N=c1\sc3ccccc3n1C)C(=O)N2,i,i,i,i,34,nt,23*,i
Cc1n(C)c2cc(Cl)ccc2[n+]1Cc1ccccc1,i,9.3*,i,i,-44,3,65*,-44*
COc1ccc(Nc2nc(-c3cccs3)nc3ccccc23)c(OC)c1,i,8*,i,i,-3,-6,9.8*,i
Cc1cc(OCC(=O)NCCCN2CCOCC2)c2c(C)cc(=O)oc2c1,i,6.5*,i,i,34,-31,60*,-52*
Cc1cc(=O)oc2cc(O)cc(O)c12,nt,nt,nt,i,nt,nt,nt,nt
CC(=O)N1CC[n+]2c(-c3ccc(Cl)cc3)csc21,i,i,i,i,-7,13,47*,-23*
COc1ccc(C2=NC(C)(C)Cc3cc(OC)c(OC)cc32)cc1OC,i,i,i,i,41,-5,72*,-83*
O=C(c1ccoc1)N1CCC2(CC1)Oc1ccc(F)cc1C(=O)C21CC(c2ccccc2)=NO1 (centres undefined),i,i,i,i,35,4,nt,nt
CN1C(C(=O)NCc2cccc(C(F)(F)F)c2)CC2Cn3c(nc4cc5ccccc5cc43)C21 (centres undefined),i,i,i,i,4,1,nt,nt
COC(=O)c1cc(S(=O)(=O)NCCc2cccc(C)c2)cn1C,i,i,i,i,53,0,nt,nt
O=C(Cc1cccs1)NCCS(=O)(=O)N1CCN(c2cccc(Cl)c2)CC1,i,i,i,i,nt,-5,nt,nt
CC1CCC(C(C)C)C(OC(=O)C[n+]2cc(-c3ccc(Cl)cc3)n3c2CCCCC3)C1 (centres undefined),i,13*,i,i,32,6,64*,i
N#Cc1c(=O)c2nc(NCc3ccccc3)ncc2n2ccccc12,i,i,i,i,-11,-3,24*,-40*
CC1CCN(CCCNc2cc(NCCO)c([N+](=O)[O-])c3nonc23)CC1,i,i,i,i,11,2,31*,-62*
Cc1ccc(-c2cc[n+](Cc3ccccc3)cc2)cc1,i,6.7*,i,i,41,-24,58*,-42*
CN1CCN(c2nc3c(c(=O)[nH]c(=O)n3C)n2CCSc2ncccn2)CC1,nt,nt,nt,nt,14,nt,nt,nt
NNC(=O)c1ccc(COc2ccc(Br)cc2)o1,i,i,i,i,6,0,nt,nt
